Consider eight compounds from article PMC5540273 (PLoS ONE, 2017).

One experiment concerns BMPR1A. The following applies: concentration: 1 μM, replicates: in singlicate; n = 1.
For the next experiment, the system named is BMPR1B. The following applies: concentration: 1 μM, replicates: in singlicate; n = 1.
The test system of the next experiment is BMPR2. The following applies: concentration: 1 μM, replicates: in singlicate; n = 1.
The test system of the next experiment is BMX. The following applies: concentration: 1 μM, replicates: in singlicate; n = 1.
For a further experiment, the system named is BRAF. The following applies: concentration: 1 μM, replicates: in singlicate; n = 1.
For a further experiment, the system named is T1, BRK.
T1 construct: gene PTK6
The following applies: concentration: 1 μM, replicates: in singlicate; n = 1.

The next experiment relates to BRSK1. The following applies: concentration: 1 μM, replicates: in singlicate; n = 1.
In another experiment the test system is BRSK2. The following applies: concentration: 1 μM, replicates: in singlicate; n = 1.
A further experiment concerns BTK. The following applies: n = 1.
The test system of another experiment is BUB1. The following applies: concentration: 1 μM, replicates: in singlicate; n = 1.
Setting [1] is: concentration: 1 μM, replicates: in singlicate.

Like-named read-outs stand apart in the source and are kept apart here.
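Also: KINOMEscan kinase panel screen.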

As for `Cl.NC(=O)c1cccc(Nc2nccc(Nc3ccc(Oc4cccc(Cl)c4)c(Cl)c3)n2)c1` [GW659008], the “%Inh” value with BMPR1A is on record as 0%; with BMPR1B, 0%; in the experiment with BMPR2, 3%; in the experiment on BMX, 14%; in the experiment with BRAF, 0%; in the experiment with BRK, 69%. In addition, the “%Inh” value in the experiment on BRSK1 was determined as 0%; with BRSK2 it was 0%; in the experiment with BTK (setting [1]) it was 0%; in the experiment with BUB1, 36%.

Regarding `Clc1cc(Cl)cc(Nc2ccnc(Nc3cc(Cl)cc(Cl)c3)n2)c1` [GSK175726], the “%Inh” value is 0% in the experiment on BMPR1A; 0% with BMPR1B; 5% in the experiment with BMPR2; 26% in the experiment with BMX; 0% in the experiment with BRAF; 21% with BRK. The “%Inh” value came to 0% in the experiment on BRSK1, 0% in the experiment with BRSK2, 0% in the experiment on BTK (setting [1]) and 10% in the experiment with BUB1.

For `COc1cc(Nc2nccc(N3CCC(NC(=O)Nc4cc(C)ccc4C)C3)n2)cc(OC)c1OC` (centres unmarked) [GSK1379762], the “%Inh” value amounted to 0% with BMPR1A; 0% with BMPR1B; 0% in the experiment with BMPR2; 35% in the experiment on BMX; 7% in the experiment with BRAF; 13% in the experiment with BRK. In addition, the “%Inh” value with BRSK1 was 0%; in the experiment on BRSK2, 0%; in the experiment on BTK (setting [1]) it was 0%; in the experiment with BUB1, 26%.

For the compound `O=S(=O)(c1ccc(-c2ccnc3[nH]ccc23)cc1)N1CCCC1` [GSK846226], the “%Inh” value is reported as 0% in the experiment with BMPR1A; 0% with BMPR1B; 24% in the experiment on BMPR2; 10% with BMX; 0% with BRAF; 0% with BRK. Further, the “%Inh” value in the experiment with BRSK1, in the experiment on BRSK2, in the experiment with BTK (setting [1]) and with BUB1 was 0% each time.

As for `COc1ccc(Nc2nccc(-c3cccc(NC(=O)c4cc5cc(F)ccc5[nH]4)c3)n2)cc1` [GSK1229782], the “%Inh” value with BMPR1A is listed as 10%; in the experiment on BMPR1B, 0%; in the experiment on BMPR2 it was 15%; with BMX, 16%; in the experiment on BRAF, 0%; in the experiment with BRK, 22%. Also, the “%Inh” value in the experiment on BRSK1 is 4%; with BRSK2, 12%; with BTK (setting [1]) it was 31%; with BUB1, 64%.

For `NC(=O)c1nnc2ccccc2c1N`, the “%Inh” value in the experiment with BMPR1A is on record as 7%; in the experiment with BMPR1B it was 10%; with BMPR2 it was 36%; in the experiment on BMX, 90.1%; in the experiment with BRAF it was 23%; with BRK, 9%. In addition, the “%Inh” value in the experiment with BRSK1 stood at 22%; in the experiment on BRSK2, 0%; in the experiment with BTK (1 µM), 43%; in the experiment with BUB1 it was 12%.

For the compound `CCCc1ccc(S(=O)(=O)NC2CCN(c3ccnc(Nc4ccc(F)cc4)n3)C2)cc1` (centres unmarked) [GSK1379715], the “%Inh” value came out at 0% in the experiment with BMPR1A; 0% in the experiment on BMPR1B; 0% in the experiment on BMPR2; 2% in the experiment with BMX; 0% in the experiment on BRAF; 0% with BRK. Moreover, the “%Inh” value was 0% in the experiment with BRSK1, 0% with BRSK2, 0% in the experiment with BTK (setting [1]) and 29% in the experiment with BUB1.

Take `O=C(O)COc1ncnc2cc(-c3ccc4[nH]ncc4c3)sc12`: the “%Inh” value with BMPR1A was determined as 19%; with BMPR1B, 18%; in the experiment with BMPR2, 63%; with BMX, 0%; with BRAF, 19%; in the experiment with BRK it was 100%. In addition, the “%Inh” value is 5% in the experiment on BRSK1, 1% with BRSK2, 0% with BTK (setting [1]) and 25% in the experiment on BUB1.
